This is an account of results in PubChem BioAssay (EPA / NIEHS).

“And” between values parts separate entries of the source, which are not always exact repeats. Equal entries are not always repeated. The source holds several records for some structures; these can differ, active in one and inactive in another. The source made the active and inactive calls. Rule for the calls: active = hit-call score of the fitted dose curve at least 0.9, where 1 is the maximum; inactive = score below 0.9.

For orientation: AC50 means the midpoint of the concentration-response curve, whichever way the signal moves.

Read-out in experiment [1]: Urokinase-type plasminogen activator receptor (uPAR), PLAUR (gene 5329)
As to the kind of experiment: BSK_4H_uPAR: BioMAP Diversity Plus: 4H Assay for Urokinase-type plasminogen activator receptor (uPAR) Biomarker Activity (AID 2283030). Conditions: primary human endothelial cells (HUVEC); actives raise or lower the signal. An outline of the steps: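 Endpoint derived via bidirectional curve fitting against DMSO baseline; readout was ELISA detection of uPAR on umbilical vein endothelial cells at 24 h post-treatment, with SRB-stained parallel cultures assessing cytotoxicity.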

Read-out in experiment [2]: Vascular endothelial growth factor receptor 2 (Homo sapiens) (UniProt P35968)
As to the kind of experiment: BSK_4H_VEGFRII: BioMAP Diversity Plus: 4H Assay for Vascular endothelial growth factor receptor 2 (VEGFR2) Biomarker Activity (AID 2283031). The following applies: primary human endothelial cells (HUVEC); actives raise or lower the signal. An outline of the steps:
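In this multiplexed HUVEC system, biomarker ELISA was performed after 24 h chemical exposure. Parallel SRB staining (TCA fixation, 560 nm) tracked cytotoxicity; DMSO served as baseline.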

Read-out in experiment [3]: Human Leukocyte Antigen - DR isotype (HLADR), HLA-DRA (gene 3122)
The experiment can be described thus: BSK_BE3C_HLADR: BioMAP Diversity Plus: BE3C Assay for Human Leukocyte Antigen - DR isotype (HLADR) Biomarker Activity (AID 2283032). The following applies: primary human bronchial epithelial cells; actives raise or lower the signal. An outline of the steps: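 Chemicals are dosed onto BE3C bronchial epithelial cultures of human origin and left 24 h. HLA-DR is then measured by ELISA, and the endpoint is fitted in both directions using DMSO as the activity baseline.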

Read-out in experiment [4]: Vascular cell adhesion molecule 1 (VCAM1), VCAM1 (gene 7412)
The experiment can be described thus: BSK_4H_VCAM1: BioMAP Diversity Plus: 4H Assay for Vascular cell adhesion molecule 1 (VCAM1) Biomarker Activity (AID 2283033).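 Note: cell-surface VCAM-1 protein measured by ELISA.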 The following applies: primary human endothelial cells (HUVEC); actives raise or lower the signal. A digest of the protocol: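 Chemicals are added to primary human umbilical vein endothelial cells. After 24 h, VCAM-1 levels are measured by ELISA. Values come from bidirectional fitting referenced to DMSO.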

Read-out in experiment [5]: Interferon-gamma inducible Protein 10 (IP10), CXCL10 (gene 3627)
As to the kind of experiment: BSK_BE3C_IP10: BioMAP Diversity Plus: BE3C Assay for Interferon-gamma inducible Protein 10 (IP10) Biomarker Activity (AID 2283034). Conditions: primary human bronchial epithelial cells; actives raise or lower the signal. An outline of the steps:
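IP-10 quantified by ELISA serves as the endpoint. Cells: primary human bronchial epithelium, read 24 h after compound addition. Activity is derived by bidirectional fitting with DMSO as negative control.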

Read-out in experiment [6]: Monokine induced gamma interferon (MIG), CXCL9 (gene 4283)
The experiment can be described thus: BSK_BE3C_MIG: BioMAP Diversity Plus: BE3C Assay for Monokine induced gamma interferon (MIG) Biomarker Activity (AID 2283035).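 Note: MIG protein measured by ELISA in BE3C cultures after 24 h of dosing.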 The following applies: primary human bronchial epithelial cells; actives raise or lower the signal. A digest of the protocol:
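hu bronchial epithelial 1° cells, 24 h cpd; MIG by ELISA; bidirectional fit, DMSO = baseline.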

Read-out in experiment [7]: Transforming growth factor beta 1 (TGFb1), TGFB1 (gene 7040)
The experiment can be described thus: BSK_BE3C_TGFb1: BioMAP Diversity Plus: BE3C Assay for Transforming growth factor beta 1 (TGFb1) Biomarker Activity (AID 2283036;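 note: TGF-b1 protein level measured by ELISA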). Conditions: primary human bronchial epithelial cells; actives raise or lower the signal. A digest of the protocol: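 Bronchial epithelial primary cells are treated with test chemical, then TGF-b1 is quantified by ELISA after 24 hours. Values derive from bidirectional fitting against DMSO, with cytotoxicity checked by SRB staining in parallel cultures.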

Read-out in experiment [8]: urokinase plasminogen activator (uPA), PLAU (gene 5328)
As to the kind of experiment: BSK_BE3C_uPA: BioMAP Diversity Plus: BE3C Assay for urokinase plasminogen activator (uPA) Biomarker Activity (AID 2283038).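 Note: uPA protein level quantified by ELISA in cell cultures; uPA read one day after compound addition.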 The following applies: primary human bronchial epithelial cells; actives raise or lower the signal. An outline of the steps:
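Using confluent primary human lung bronchial epithelial cultures, we dosed chemicals, waited 24 h, then ran a uPA ELISA, fitting bidirectionally against DMSO.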

Read-out in experiment [9]: Urokinase-type plasminogen activator receptor (uPAR), PLAUR (gene 5329)
As to the kind of experiment: BSK_BE3C_uPAR: BioMAP Diversity Plus: BE3C Assay for Urokinase-type plasminogen activator receptor (uPAR) Biomarker Activity (AID 2283039).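 Note: uPAR protein level measured by ELISA on the cells; cells exposed to compound for one day before measurement.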 The following applies: primary human bronchial epithelial cells; actives raise or lower the signal. An outline of the steps:
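Steps: dose human primary bronchial epithelial cells, incubate 24 h, measure uPAR by ELISA, then fit gain- or loss-of-signal response bidirectionally relative to DMSO.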

Read-out in experiment [10]: Plasminogen activator inhibitor-1 (PAI1), SERPINE1 (gene 5054)
The experiment can be described thus: BSK_BE3C_PAI1: BioMAP Diversity Plus: BE3C Assay for Plasminogen activator inhibitor-1 (PAI1) Biomarker Activity (AID 2283037). Conditions: primary human bronchial epithelial cells; actives raise or lower the signal. A digest of the protocol: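 Values derive from bidirectional fitting against DMSO baseline of PAI-1 levels, measured by ELISA in human bronchial epithelial cells 24 h after compound addition.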

In the case of `Cc1ccc(O)c(-n2nc3ccccc3n2)c1`, the outcome in experiment [1], in [2], in experiment [3], in experiment [4], in experiment [5] and in experiment [6] was inactive. In addition, the outcome in experiment [7], in experiment [8] and in experiment [9] was inactive.
For `O=C(Cl)C(F)(F)C(F)(F)C(F)(F)C(F)(F)C(F)(F)C(F)(F)C(F)(F)F`, the result in experiment [1], in experiment [2], in experiment [3], in [4], in experiment [5] and in experiment [6] was inactive. The result in experiment [8] and in experiment [9] was inactive. Also, the AC50 in [5] was 19.8 µM (active).
Take `NC(=O)C(F)(F)C(F)(F)C(F)(F)C(F)F`: the result in experiment [1], in [2], in [3], in experiment [4], in experiment [5] and in experiment [6] was inactive. The outcome in experiment [10], in [8] and in experiment [9] was inactive.
With `OCC(O)CC(F)(F)C(F)(F)C(F)(F)C(F)(F)F` (stereo not given), the outcome in experiment [1], in experiment [2], in experiment [3], in experiment [4], in experiment [5] and in [6] was inactive. The outcome in [8] and in experiment [9] was inactive.
`O=C(Cl)C(F)(F)C(F)(F)C(F)(F)C(F)(F)C(F)(F)C(F)(F)F`: the result in experiment [1], in [2], in [3], in [4], in experiment [5] and in [6] was inactive. For the same molecule, the outcome in experiment [10], in [8] and in experiment [9] was inactive.
Turning to `O=C(O)C(F)(F)C(F)(F)C(F)(F)OC(F)(C(F)(F)F)C(F)(F)F`, the outcome in experiment [1], in [2], in experiment [3], in experiment [4], in experiment [5] and in experiment [6] was inactive. The outcome in experiment [8] and in experiment [9] was inactive.
On to `C=CC(=O)OCC(F)(F)C(F)(F)C(F)(F)C(F)(F)C(F)(F)C(F)(F)C(F)(F)C(F)F`, for which the result in experiment [1], in experiment [2], in experiment [3], in experiment [4], in experiment [5] and in [6] was inactive. Also, the result in experiment [8] and in [9] was inactive.
For the molecule `FC(F)(F)C(F)(F)C(F)(F)CC1CO1` (stereo not given), the result in experiment [1], in [2], in experiment [3], in experiment [4], in [5] and in [6] was inactive. The outcome in experiment [8] and in experiment [9] was inactive.
For `FC(F)(F)C(F)(F)C(F)(F)C(F)(F)C(F)(F)C(F)(F)C(F)(F)CCI`, the outcome in experiment [1], in experiment [2], in experiment [3], in experiment [4], in [5] and in [6] was inactive. Also, the outcome in experiment [10], in experiment [8] and in experiment [9] was inactive.
Turning to `NC(=O)C(F)(F)C(F)(F)C(F)(F)C(F)(F)C(N)=O`, the result in experiment [1], in experiment [2], in experiment [3], in [4], in experiment [5] and in experiment [6] was inactive. The result in [8] and in [9] was inactive.
As for `OCCCCC(F)(F)C(F)(F)C(F)(F)C(F)(F)F`, the outcome in [1], in [2], in experiment [3], in experiment [4], in [5] and in experiment [6] was inactive. The outcome in experiment [8] and in experiment [9] was inactive.
Regarding `NC(O)(C(F)(F)F)C(F)(F)F`, the result in [1], in experiment [2], in experiment [3], in experiment [4], in experiment [5] and in experiment [6] was inactive. In addition, the result in [10], in [8] and in experiment [9] was inactive.
Regarding `OCC(F)(F)C(F)(F)C(F)(F)CO`, the outcome in experiment [1], in [2], in experiment [3], in experiment [4], in experiment [5] and in [6] was inactive. Also, the result in experiment [10], in [8] and in [9] was inactive.
On to `OCC(O)CC(F)(F)C(F)(F)C(F)(F)C(F)(F)C(F)(F)C(F)(F)C(F)(F)C(F)(F)F` (stereo not given), for which the outcome in experiment [1], in experiment [2], in experiment [3], in experiment [4], in experiment [5] and in experiment [6] was inactive. The result in [10], in [8] and in experiment [9] was inactive.
As for `NC(=O)C(F)(F)C(F)(F)C(F)(F)F`, the outcome in [1], in experiment [2], in experiment [3], in experiment [4], in [5] and in experiment [6] was inactive. Also, the outcome in [10], in [8] and in experiment [9] was inactive.
Consider `OCC(F)(F)C(F)(F)C(F)(F)C(F)(F)C(F)(F)C(F)(F)CO`, for which the outcome in experiment [1], in [2], in experiment [3], in experiment [4], in [5] and in experiment [6] was inactive. Also, the outcome in [8] and in experiment [9] was inactive.
In the case of `O=S(=O)(O)CCC(F)(F)C(F)(F)C(F)(F)C(F)(F)C(F)(F)C(F)(F)C(F)(F)C(F)(F)F`, the result in experiment [1], in experiment [2], in experiment [4], in [6], in [8] and in experiment [9] was inactive. In addition, the concentration at half-maximal activity (AC50) in experiment [3] is 20.4 µM (active) and 25.3 µM (active); in experiment [5], 16.8 µM (active) and 24.1 µM (active).
